The panel holds about 83,000 compounds, 20% with a hit somewhere; the sample as a whole holds those more often.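 Single-concentration screen, 48 h exposure, 96-well plates. Endpoint: percent growth. Below 10 = active.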 Unmarked numbers belong to inactive results. Activity calls are given as the source filed them.
How the values were obtained:
Assay in all cases: NCI-60 one-dose screen, 48 h (100 = growth as untreated, 0 = no growth, -100 = all killed)
NCI-H23 lung = details: 10 µM unless noted
NCI-H322M lung = details: 10 µM unless noted
HOP-62 NSCLC = details: 10 µM unless noted
NCI-H460 lung = details: 10 µM unless noted
HOP-92 NSCLC = details: 10 µM unless noted
NCI-H522 lung = details: 10 µM
A549/ATCC NSCLC = details: 10 µM unless noted
786-0 renal = details: 10 µM unless noted
DU-145 prostate = details: 10 µM unless noted
K-562 leukemia = details: 10 µM unless noted
MALME-3M melanoma = details: 10 µM unless noted
MDA-MB-231 breast = details: 10 µM unless noted
RXF 393 renal = details: 10 µM unless noted
SF-268 CNS = details: 10 µM unless noted
SF-295 CNS = details: 10 µM unless noted
SF-539 CNS = details: 10 µM unless noted
UACC-257 melanoma = details: 10 µM unless noted
M14 melanoma = details: 10 µM unless noted

Row | SMILES | growth (NCI-H23 lung) | growth (NCI-H322M lung) [%] | growth (HOP-62 NSCLC) | growth (NCI-H460 lung) | growth (HOP-92 NSCLC) [%] | growth (NCI-H522 lung) | growth (A549/ATCC NSCLC) | growth (786-0 renal) | growth (DU-145 prostate) | growth (K-562 leukemia) | growth (MALME-3M melanoma) | growth (MDA-MB-231 breast) | growth (RXF 393 renal) | growth (SF-268 CNS) | growth (SF-295 CNS) | growth (SF-539 CNS) | growth (UACC-257 melanoma) | growth (M14 melanoma)
1 | CN1CCN(c2ccc3nc(-c4ccc5nc(-c6ccc(C(F)(F)F)cc6)[nH]c5c4)[nH]c3c2)CC1 | 68.2% | 80.1 | 51.3% | 30.9% | 59.3 | 64.1% | 89.8% | 69.6% | 59.2% | -34.2% (active) | 18% | 82% | -14.3% (active) | 70.8% | 50.9% | 47.2% | 87.2% | 43.8%
2 | C=C1CC[C@@H]2[C@@](C)(CCC[C@]2(C)C(=O)O)[C@@H]1CC[C@H](CO)CCO | 102% | 101 | 100% | 113% | 90 | 85.6% | 102% | 99.3% | 112% | 106% | 93.8% | 105% | 118% | 99.8% | 103% | 105% | 109% | 102%
3 | O=C1/C(=C/c2ccccc2F)CNC/C1=C\c1ccccc1F | -48.3% (active) | 14.8 | -63.6% (active) | -29.7% (active) | 16.6 | -61.1% (active) | -11.1% (active) | -92.8% (active) | -11.6% (active) | 5.7% (active) | -9.46% (active) | -2.14% (active) | -86.2% (active) | -11.4% (active) | -17.3% (active) | -33% (active) | -46.1% (active) | -47.3% (active)
4 | CCCCCCCC/C=C\CCCCCCCCOc1cccc(CC(=O)NCC[N+](C)(C)C)c1 | 83.1% | 102 | 62.9% | 57.9% | 74.2 | 80.8% | 90.9% | 80.8% | 94.4% | 85.5% | 90.1% | 87.3% | 13.8% | 71.5% | 87.1% | 92.2% | 103% | 75.3%
5 | CCCCCCCC/C=C\CCCCCCCCOc1cccc(CC(=O)NCC[N+]2(C)CCCCC2)c1 | 71.9% | 92.3 | 67% | 40.1% | 86.9 | 63% | 82.3% | 90.4% | 84.5% | 46.2% | 79.1% | 71.2% | -2.16% (active) | 61.6% | 87.5% | 99.1% | 98.5% | 84.4%
6 | COc1cc(/C=N/NC(=O)c2cnn3c2NC(c2ccccc2)C3)cc(OC)c1OC (configuration not stated) | 102% | 84 | 71.2% | 26.7% | 76 | 35.5% | 64.8% | 88% | 90.8% | 31.6% | 65.2% | 67.1% | 87.7% | 81.4% | 53.1% | 68.1% | 86.5% | 50.3%
7 | COc1cc(OCc2cccc(-c3ccc(C(O)c4nccs4)cc3)c2C)cc(OC)c1C=O (configuration not stated) | 42.1% | 92.1 | 47.9% | 38.8% | 62.5 | 47.3% | 40.2% | 48.2% | 53.6% | 18% | 7.88% (active) | 54.5% | 59.5% | 65% | 35.1% | 69.4% | 13.3% | 32%
8 | COc1ccc(/C=N/NC(=O)c2cnn(CC(O)Cc3ccccc3)c2N)cc1OC1CCCC1 (configuration not stated) | 93.2% | 103 | 85.5% | 98.5% | 86.5 | 92.7% | 96.3% | 97.9% | 91.2% | 99.5% | 99.4% | 86.1% | 85.8% | 98.3% | 83.8% | 87.3% | 110% | 99.5%
9 | O=C(NC1CC1)c1cc2n(n1)CC(c1ccccc1)N2 (configuration not stated) | 100% | 99 | 102% | 100% | 85.3 | 91.1% | 99.6% | 101% | 107% | 103% | 104% | 91.3% | 95.6% | 95.2% | 91.8% | 96.3% | 98.3% | 101%

Reference: PubChem BioAssay (NCI)
